# ALDH1A1 inh = ALDH1A1 (human) enzyme inhibition | P00352 | Purified ALDH1A1, NADH fluorescence, propionaldehyde substrate | Potency, µM (highest dose often 75.3 µM), most hits filed as inhibitors | 7.3% of 220,000 active | AID 1030
# Target sequence (P00352 whole entry, looked up): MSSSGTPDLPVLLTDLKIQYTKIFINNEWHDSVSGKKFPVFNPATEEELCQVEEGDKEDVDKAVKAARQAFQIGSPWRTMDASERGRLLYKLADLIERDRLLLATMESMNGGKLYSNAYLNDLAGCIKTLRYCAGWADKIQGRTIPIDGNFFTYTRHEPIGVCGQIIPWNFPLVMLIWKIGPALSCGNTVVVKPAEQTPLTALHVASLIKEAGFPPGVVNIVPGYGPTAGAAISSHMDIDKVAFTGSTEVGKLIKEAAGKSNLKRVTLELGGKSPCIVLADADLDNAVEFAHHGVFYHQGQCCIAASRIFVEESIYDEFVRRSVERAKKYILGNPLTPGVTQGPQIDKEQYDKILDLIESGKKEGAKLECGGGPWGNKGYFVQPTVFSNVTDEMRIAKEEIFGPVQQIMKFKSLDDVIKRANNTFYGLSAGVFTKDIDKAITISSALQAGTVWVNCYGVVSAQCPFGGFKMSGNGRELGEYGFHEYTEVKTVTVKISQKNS
# PNC assembly inh = inhibitors of perinucleolar compartment assembly; PC3M PTB-GFP, PNC prevalence imaging, 16 h; stronger effect = lower value; activity change (PNC), negative = inhibition, % at 10 µM; 3.1% of 140,000 active;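 active = readout at or below -70, meaning at least 70% loss of cells showing the perinucleolar compartment, a nuclear body marking cancer cells; inconclusive = readout between -30 and a set limit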
#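 Compounds are pinned in duplicate onto adhered PC3M cells stably expressing GFP-tagged PTB and incubated 16 h at 37 C. Cells are then fixed, nuclei stained with Hoechst, and PNC-positive cells counted.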
# HPGD block = inhibitors of human 15-hydroxyprostaglandin dehydrogenase (HPGD); purified HPGD, NADH fluorescence kinetic, PGE2 substrate; AID 894; Potency, µM, most hits filed as inhibitors; 4.3% of 150,000 active
#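 NADH formation kinetics: reaction with 30 uM PGE2 and 1 mM NAD+ (final), 20 nM enzyme, Tris-HCl pH 8 with Tween 20, after 15 min compound preincubation at room temperature. Fluorescence change, last versus first of five reads.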
# IMPase cell inh = membrane-permeable compound that blocks inositol monophosphatase; 120,000 tested, under 10 active; inhibition (IP1 accumulation), % at 46.1 µM; P97697; CHO-M1 cells, IP1 accumulation, HTRF TR-FRET ratio; active = well fitted curve in the direction sought with a large enough effect in the signal ratio, not every such curve was filed as active; inconclusive = small, poorly fitted or top-dose-only effect, or a change in a side signal; inactive = no such curve, though single readings can be large or run the other way; the % refers to the signal ratio;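 also: cells stimulated with carbachol in lithium chloride buffer; higher means more IMPase inhibition seen as more IP1 and lower FRET ratio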
#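 CHO-M1, 2000 cells/well, cultured 16–30 h; cpd up to 46 uM; carbachol (50 uM solution, stimulation buffer w/ 50 mM LiCl, pH 7.4), 30 min 37C; IP-One TR-FRET, 10 min RT; Ex 320/Em 665, 620; Hill-fit AC50.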
# IMPase Li cell = membrane-permeable IMPase blocker, potentiated with lithium | CHO-M1 cells, IP1 TR-FRET (IP-One), carbachol + lithium | Potency, µM (doses to about 59.4 µM), actives largely listed as inhibitors | 0.35% of 210,000 active; active = well fitted inhibition curve with a large enough effect; inconclusive = small, poorly fitted or top-dose-only effect; inactive = no such curve, though single readings can be large or run the other way;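 also: IP1 builds up when IMPase is blocked and the TR-FRET signal falls; nearly all actives have a fitted effect of over 50% in size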
#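 IP1 accumulation measured by competitive TR-FRET in lysed CHO-M1 cells after 30 min compound exposure at 37C, with a small lithium addition to potentiate weak responses. Hill-equation AC50 from ratio and donor-channel data.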
# Hits are given with their value; . = inactive; ? = inconclusive; / = no result given; [ ] = remark or other dose. This is a sample that favours compounds with a hit; in the whole collection about 11% have one here. Unless noted, calls follow the shape of the dose curve; as a rule, active = well fitted inhibition curve with a large enough effect (not every such curve was filed as active); inconclusive = small, poorly fitted or top-dose-only effect, or another doubt; inactive = no such curve, though single readings can be large or run the other way.
SMILES,ALDH1A1 inh,PNC assembly inh,HPGD block,IMPase cell inh,IMPase Li cell
COc1ccccc1NC(=O)CN(Cc1ccco1)C(=O)c1ccc(Cl)nc1,16µM,/,/,/,.
COC(=O)C1C(=O)c2c([nH]c(C(=O)OC3CCCC3C)c2C)CC1C (stereo not given),13µM,.,.,.,.
COc1ccc(NC(=O)CSc2c(C)n[nH]c2C)cc1,16µM,.,.,.,.
N#Cc1cc([N+](=O)[O-])ccc1N1CCCC1,?,.,.,/,.
COC(=O)c1cc(-c2ccc3ccccc3c2)[nH]c(=O)c1C#N,?,/,?,/,.
Cc1cc(NC(=O)c2ccccc2[N+](=O)[O-])ccc1Br,.,/,/,/,.
CCOC(=O)c1sc(N/N=C/c2ccccc2)nc1C,8.9µM,.,14µM,/,.
Cc1c(NC(=S)NC(=O)C(C)(C)C)cccc1[N+](=O)[O-],?,?,.,.,.
CCN(CC)CCCC(C)n1c(-c2ccccc2)nc2c(NC3CCCCC3)nc(C)nc21 (stereo not given),?,/,?,/,.
CC(C)(C)NC(=O)[C@H]1CN(Cc2cccnc2)CCN1C[C@@H](O)C[C@@H](Cc1ccccc1)C(=O)N[C@H]1c2ccccc2C[C@H]1O,.,/,.,/,.
COc1ccc(NC(=O)CNc2cccc(C#N)c2)cc1Cl,?,?,.,.,.
CC(C)(C)C1(C)OC(=O)C(=Cc2ccc(OCC(=O)Nc3ccccc3)cc2)C(=O)O1 (stereo not given),.,.,?,/,.
O=C(COc1cccnc1[N+](=O)[O-])Nc1cccc(S(=O)(=O)N2CCOCC2)c1,?,/,/,/,.
Cc1ccc(C(=O)Oc2ccccc2N2C(=O)C3CCCCC3C2=O)cc1 (stereo not given),.,.,.,.,.
Nn1c(=O)c2ccccc2n2c(SCc3ccc(C(F)(F)F)cc3)nnc12,22µM,.,11µM,.,.
CC1CCCN(C(=O)C2CCN(CC3CC=CCC3)CC2)C1 (stereo not given),?,-100.0,.,.,.
O=C(CCc1ccccc1)Nc1ccc(S(=O)(=O)N2CCCC2)cc1,13µM,/,/,/,.
C/[N+]([O-])=C\c1coc2ccccc2c1=O,.,.,.,.,.
Cc1ccc(S(=O)(=O)/C(C#N)=C/c2c(N3CC(C)OC(C)C3)nc3c(C)cccn3c2=O)cc1 (stereo not given),?,?,2.2µM,.,.
Fc1ccc(-c2nnc(SCc3cccnc3)o2)cc1,.,/,/,/,.
CCc1ccccc1NC(=O)COc1ccc(C(=S)N2CCCC2)cc1,?,/,/,/,.
Cc1ccc2nc(N3CCN(C=O)CC3)nc(-c3ccccc3)c2c1,?,-100,.,.,.
COc1cccc(Nc2ncccc2C(=O)Nc2ccccc2)c1,.,-80.4,.,.,.
Cc1c(-c2ccccc2)[n+](=O)c2c(n1[O-])CCC2,.,.,.,.,.
O=C(CSCc1c(F)cccc1Cl)NCc1ccncc1,?,/,/,/,.
SMILES,ALDH1A1 inh,PNC assembly inh,HPGD block,IMPase cell inh,IMPase Li cell
Cc1cccc(N2CCN(C(=O)c3cn(C4CCCCC4)c(=O)c4c3c3ccccc3n4C)CC2)c1C,/,/,/,.,/
COC(=O)c1c(-c2cccs2)csc1NC(=O)c1cccnc1,?,-100,?,.,.
O=C(O)c1ccccc1Nc1ccc([N+](=O)[O-])cc1,.,-87,.,/,.
COC(=O)CCCn1c(C)cc(C(=O)CCl)c1C,0.5µM,/,/,/,.
CS(=O)(=O)c1ccc([C@H](O)[C@H](CO)NC(=O)C(Cl)Cl)cc1,.,/,.,.,.
Cc1nnc(SC(C)C(=O)NC2CCCc3ccccc32)n1-c1ccccc1 (stereo not given),.,?,/,.,/
O=S(=O)(Cc1ccccc1)c1cnc2ccccc2n1,?,.,25.1µM,.,.
O=C(CCS(=O)(=O)c1ccccc1)NCCS(=O)(=O)c1ccccc1,.,/,/,/,.
COc1cc(C(=O)N2CCN(c3ccc(C)cc3C)CC2)cc(OC)c1OC,.,-119.3,.,.,.
CN(C)c1ccc(/C=C2\C(=O)Nc3ccccc32)cc1,7.1µM,/,?,/,.
CCOc1cc(C(=S)N2CCCCC2)ccc1OCC(=O)NCc1ccccc1,?,.,.,.,.
CC1(C)CC(=O)C=C(Nc2ccc(F)cc2F)C1,?,.,.,.,.
COc1ccc(C/C(C)=N/NC(=S)Nc2ccccc2)cc1,22µM,.,.,/,.
CC(C)[C@@H](OCc1ccccc1)[C@H](C)/C=N\OC[C@@H](O)[C@@H]1O[C@@H]2OC(C)(C)O[C@@H]2[C@H]1O,.[13.5 µM],/,/,/,/
S=C(Nc1ccccc1)Nc1ccccc1-n1cccc1,.,/,/,/,/
CC(C)CCNC(=O)c1ccc2c(SCC(=O)O)c3c(nc2c1)CCCC3,?,.,28µM,/,.
CCNc1ccc(S(=O)(=O)N(C)C)cc1NCC(=O)Nc1ccccc1F,20µM,.,.,/,.
Clc1cccc(N/N=C/c2ccc(N3CCOCC3)s2)c1,11µM,.,.,.,.
CCOC(=O)CNC(=O)CSc1nc2ncc(Br)cc2[nH]1,.,.,?,.,.
COc1ccc(-c2[nH]ncc2CN(C)CCc2c(C)n[nH]c2C)c(F)c1,10µM,/,/,/,.
O=C(Nc1ccccc1N1CCCC1)c1cccnc1,.,.,.,.,.
O=C(O)CCC(=O)N1CCc2cc(S(=O)(=O)NCc3cccs3)ccc21,.,.,25µM,.,.
CC/C(=C\C1CCCCC1)C(NP(=O)(c1ccccc1)c1ccccc1)c1ccccc1 (stereo not given),?,-90,.,/,.
C=CCOC(=O)C1=C(C)N=C2SCCC(=O)N2C1c1ccc(OC(=O)c2ccco2)cc1 (stereo not given),20µM,-127,.,.,.
COCCNC(C(=O)Nc1ccc(C)cc1[N+](=O)[O-])c1ccccc1 (stereo not given),25µM,/,/,/,.
SMILES,ALDH1A1 inh,PNC assembly inh,HPGD block,IMPase cell inh,IMPase Li cell
O=C(c1cc2cc([N+](=O)[O-])ccc2oc1=O)N1CCN(c2ncccn2)CC1,.,.,.,.,.
CCOC(=O)N1CCN(C(=O)c2c(N)no[n+]2[O-])CC1,.,/,/,/,.
O=C(c1cc2c(s1)CCCC2)N1CCN(c2ccccc2)CC1,22.4µM,/,/,/,.
O=C(CSc1oc(-c2ccccc2)nc1S(=O)(=O)c1ccc(F)cc1)NCC1CCCO1 (stereo not given),?,-100,?,.,?
CCCCNC(=O)CSc1cc(=O)n(C)c2ccccc12,.,.,14µM,.,.
CCN1CCCc2cc(CN(CCN3CCOCC3)C(=S)Nc3ccc(OC)c(OC)c3)ccc21,3.16µM,/,/,/,?
O=C(Cn1cnc2c(nnn2Cc2ccc(Cl)cc2)c1=O)OCc1ccccc1,13µM,.,13µM,.,.
NC(=O)c1oc2ccc(Cl)cc2c1NC(=O)CN1CCOCC1,.,.,.,.,.

# Source: PubChem BioAssay (National Center for Advancing Translational Sciences (NCATS))
